Screening data (PubChem BioAssay)
Shown are actives, neighbours in structure and some others; about 4% of the full set was active somewhere.
D1 antag – Antagonist of Human D 1 Dopamine Receptor: qHTS. activity change, negative = inhibition, % at 10 µM. D(1A) dopamine receptor (Homo sapiens), P21728. AID 504652, 2011. HEK293 TREx D1 cells, calcium flux, dopamine EC80; hits give low values. 3.2% of 360,000 active; in the data active = activity change below about -30%; note: % is set by controls: 0 for no effect and ±100 for the full control effect
Target sequence (P21728 whole entry, looked up): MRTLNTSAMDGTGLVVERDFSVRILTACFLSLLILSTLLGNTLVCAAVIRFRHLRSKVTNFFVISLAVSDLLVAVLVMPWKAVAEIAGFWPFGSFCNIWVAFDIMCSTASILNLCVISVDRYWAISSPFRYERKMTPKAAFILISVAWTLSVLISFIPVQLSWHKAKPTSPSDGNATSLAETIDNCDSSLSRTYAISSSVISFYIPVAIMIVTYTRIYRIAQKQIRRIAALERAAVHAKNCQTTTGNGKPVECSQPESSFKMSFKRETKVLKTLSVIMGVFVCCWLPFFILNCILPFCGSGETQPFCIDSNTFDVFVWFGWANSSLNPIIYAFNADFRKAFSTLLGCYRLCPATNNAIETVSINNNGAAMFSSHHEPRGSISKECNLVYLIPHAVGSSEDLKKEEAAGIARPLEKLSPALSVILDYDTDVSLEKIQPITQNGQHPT
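Inducible Hek293 Trex D1 cells (tetracycline, overnight, 30 C). Calcium dye 30–90 min RT. Antagonist mode: EC80 dopamine added after 180 s compound read.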
D1 potentiator – Potentiators of Human D1 Dopamine Receptor: qHTS. D(1A) dopamine receptor (Homo sapiens), P21728. HEK293 TREx D1 cells, calcium flux, dopamine EC20 potentiation. potentiation, % at 10 µM. 0.036% of 360,000 active. AID 504651, 2011; in the data active = potentiation above about 30%; note: 0% is about no effect
TRHR enhancer – qHTS for Small Molecule Agonists and Allosteric Enhancers of Human TRH Receptor: Primary Screen for Enhancers; Thyrotropin-releasing hormone receptor (Homo sapiens), P34981; TRHR cells, fluo-8 calcium fluorescence, EC20 TRH enhancement; enhancement, % at 2 µM; 0.66% of 360,000 active; AID 493056, 2011; in the data active = enhancement above about 30%; note: 0% is about no effect
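Enhancer read-out: after compound pinning and an initial kinetic agonist-mode read, an EC20 of TRH (10 nM final) was injected and fluo-8 calcium signal (Ex 480/Em 530) followed at 1 s/cycle for 100 cycles in TRHR-expressing cells.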
TRHR ag – qHTS for Small Molecule Agonists and Allosteric Enhancers of Human TRH Receptor: Primary Screen for Agonists; Thyrotropin-releasing hormone receptor (Homo sapiens), P34981; TRHR cells, calcium flux fluo-8, FDSS agonist mode; activation, % at 2 µM; 0.18% of 360,000 active; note: 0% is about no effect
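Steps: seed TRHR cells overnight; add fluo-8 no-wash Ca dye, RT 30 min–1.5 h; record 10 s baseline; pin-transfer compounds; monitor fluorescence 1 cycle/s for the agonist window. Calcium increases flag candidate agonists.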
GRP78 ERSR act – qHTS for Inducers of the Endoplasmic Reticulum Stress Response (ERSR) in Human Glioma: qHTS; AID 602332, 2012; Potency, µM, without a hit: at the highest dose activation, usual class: activators; U87-MG GRP78 promoter luciferase reporter, 16 h; 0.02% of 420,000 active; active = well fitted activation curve with a large enough effect; inconclusive = small, poorly fitted or top-dose-only effect; inactive = no such curve, though single readings can be large or run the other way; note: potency is the fitted concentration of half-maximal effect; series mostly up to about 76 µM; % of control where 0% means no effect; nearly all actives have a fitted effect of over 35% in size
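Stably transfected U87-MG human glioma cells carrying a GRP78-based luminescent sensor were seeded at 1000 cells/well, pin-dosed with compounds and incubated 16 h. Luciferase reagent was then added, and end-point luminescence was read after 10 min at room temperature.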
D1 ag – Allosteric Agonists of the Human D1 Dopamine Receptor: qHTS. 1% of 360,000 active. HEK293 T-REx D1 cells, calcium flux, agonist mode. D(1A) dopamine receptor (Homo sapiens), P21728. activation, % at 2 µM; note: 0% is about no effect
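Agonism was scored from calcium flux recorded over 180 s (1 read/s) after pintool compound addition, following a 10-cycle baseline. Cells were inducible force-coupled HEK293 TREx D1, plated overnight at 30 C and loaded with no-wash calcium dye.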
Starred values were filed as active, the others as inactive; ? = inconclusive; / = no result given. Cut-off read from the data, not from the text of the source, unless noted: active = activation above about 30%; inactive = the rest.

SMILES	D1 antag	D1 potentiator	TRHR enhancer	TRHR ag	GRP78 ERSR act	D1 ag
COc1ccc(N2C(=O)C3CCCN3C2=O)cc1 (configuration not stated)	-34*	-2	4	0	-1%	-1
CN(C)S(=O)(=O)c1cc(NC(=O)CN2CCN(c3ccccc3F)CC2)ccc1Cl	-32*	-12	-1	0	0%	4
Cc1ccc(SCC(=O)Nc2ccc(N3CCN(C)CC3)c(F)c2)cc1	-59*	-12	9	1	-2%	4
CCOC(=O)c1cccc(NC2c3ccccc3C(=O)N2Cc2ccco2)c1 (configuration not stated)	33	7	0	0	-1%	3
CCOC(=O)c1nn2c(C(F)(F)F)cc(-c3ccc(OC)cc3)nc2c1Br	23	-6	0	0	4%	35*
COc1ccccc1N1CCN(S(=O)(=O)c2cc3[nH]c(=O)c(=O)[nH]c3cc2C)CC1	-3	3	11	-2	0%	3
COc1ccc(NC(=O)/C(Cl)=C(/Cl)S(=O)Cc2ccc(Cl)cc2)cn1 (configuration not stated)	-33*	-7	-17	1	-16%	0
CCCNC(=O)C1(C)CCCN(C(=O)c2cc(C(C)(C)C)nn2C)C1 (configuration not stated)	/	/	/	/	-1%	/
CCOCCCn1c(SCC(=O)Nc2ccccc2OC)nc2ccccc2c1=O	-14	-4	-2	-1	-4%	4
O=C(CN1CCN(c2cccc(Cl)c2)CC1)NCc1ccccc1	-15	-1	-2	0	-4%	1
Cc1ccccc1CS(=O)(=O)CCC(=O)NCCCN1CCN(c2ccccc2F)CC1	-6	-10	6	0	-1%	-1
COc1ccccc1NS(=O)(=O)c1cccc(C(=O)NC2CCN(Cc3ccccc3)CC2)c1	-37*	-7	-5	0	-1%	18
Cc1ccc(OCc2nc(-c3ccc(C(=O)N4CCN(c5ccccc5)CC4)cc3)oc2C)cc1	3	0	0	0	-3%	2
CCCCCCN1C=CC=C/C1=C/C=C(C#N)C#N	6	3	-6	25	-4%	132*
CCCCCCN1C=C/C(=C\C=C(C#N)C#N)c2ccccc21	-4	-2	-4	2	-1%	5
Cc1ccc(S(=O)(=O)N2CCOCC2)cc1NC(=O)COC(=O)C1(C)CC1(Cl)Cl (configuration not stated)	/	/	/	/	2%	/
COC(=O)c1cc(Nc2cc(C)c3ccc(O)cc3n2)cc(C(=O)OC)c1	2	-2	32*	1	-2%	1
Cn1c(=O)c2c(ncn2CC(O)CNc2ccc(Cl)cc2)n(C)c1=O (configuration not stated)	-37*	-6	2	0	2%	2
O=C(CCCc1cccs1)N1CCN(S(=O)(=O)c2ccccc2Br)CC1	-31*	-12	-7	0	-3%	1
O=C(COC(=O)c1ccc(O)cc1O)NC12CC3CC(CC(C3)C1)C2	-25	-5	10	-1	11%	4
CC(C)Oc1ccc(S(=O)(=O)N2CCOCC2)cc1NC(=O)C1COc2ccccc2O1 (configuration not stated)	-44*	-2	-4	0	1%	3
CCOc1ccc(-n2cc(-c3ccccc3)c3c(=S)nc[nH]c32)cc1	-1	-3	-15	0	-2%	5
NC(=O)c1c(NC(=O)c2ccccc2C(=O)O)sc2c1CCCC2	5	-4	-12	0	-5%	2
O=C1/C(=C/c2ccc(Br)cc2)Oc2cc(O)ccc21	-10	-6	0	14	2%	45*
COc1cc(CCC(=O)OCC(=O)Nc2ccccc2C#N)cc(OC)c1OC	6	1	34*	0	0%	11
SMILES	D1 antag	D1 potentiator	TRHR enhancer	TRHR ag	GRP78 ERSR act	D1 ag
Cc1ccc(S(=O)(=O)N2[C@@H](c3ccc4c(c3)OCO4)C(C(=O)O)=C[C@H]2C(C)(C)C)cc1	/	/	/	/	-2%	/
COc1ccc(N2CCN(CCCNC(=O)c3ccc4nc(N5CCCCC5)sc4c3)CC2)cc1	-57*	-4	-9	-1	-3%	13
Cc1ccc(NC(=O)c2ccccc2-c2cc(C)no2)cc1	/	-6	7	0	-2%	-1
Cc1cc(C)nc(N2CCCC(C(=O)NCc3cccs3)C2)n1 (configuration not stated)	0	1	30*	-1	-3%	1
Cc1ccc(-n2ncc3c(NNC(=O)c4ccccc4C)ncnc32)cc1	-36*	0	2	0	-2%	-2
CN1CCN(CCCNC(=O)c2ccc3c(=O)n(CCc4ccccc4)c(=O)[nH]c3c2)CC1	1	-15	4	1	6%	3
Cc1ccc(CNC(=O)CCC(=O)N2CC(C)Oc3ccc(Cl)cc32)cc1 (configuration not stated)	5	-5	-5	-1	-4%	1
O=C(Nc1ccc(O)c(-c2nc3ccccc3o2)c1)c1cccs1	-4	-4	0	1	-3%	0
Cc1ccc(Cn2c(SCc3ccc(C(=O)NC4CCCC4)cc3)nc3ccncc32)cc1	-37*	-5	-4	1	-2%	8
Cc1ccc(-n2ncc3c(NCCc4ccccc4)ncnc32)cc1	-50*	-2	7	1	-1%	-3
O=[N+]([O-])c1ccc(CS(=O)(=O)N2CCN(c3ccccc3)CC2)cc1	-30*	/	-3	1	-3%	9
COc1ccc(NC(=S)NC(=O)c2ccc3c(c2)OCCO3)cc1	/	/	/	/	21%	/
COc1ccccc1C(=O)Nc1ccc(OCc2cc(=O)n3cccc(C)c3n2)cc1	6	3	3	0	-1%	2
Cc1cc(Br)ccc1NC(=O)CCSc1ccccc1	1	-2	0	1	0%	1
CN1C(=O)/C(=C/c2cccc(Cl)c2)Sc2ccc(C(=O)NCc3cccnc3)cc21	-40*	-10	5	0	-4%	12
CN1/C(=C\C(=O)COC(=O)Cn2nnc(-c3ccccc3)n2)C(C)(C)c2ccccc21	-35*	-5	-6	2	-6%	6
Cc1ccc(NCC(=O)N=Nc2c(O)[nH]c3ccc([N+](=O)[O-])cc23)cc1	-11	0	0	-1	40µM*	3
CCCOc1ccccc1C1CC(=O)NC2=C1C(=O)CCC2 (configuration not stated)	5	-4	5	2	-4%	14
COc1ccc(N2CCN(c3ccc(NC(=O)c4ccc5c(c4)OCO5)cc3C#N)CC2)cc1	-3	4	6	-1	8%	1
